Results published in PubChem BioAssay (NCATS).
Records with an inconclusive call do not appear. Calls of active or inactive are those of the source. Unless noted, calls come from the whole dose curve; as a rule, active = well fitted curve in the direction sought with a large enough effect; inconclusive = small, poorly fitted or top-dose-only effect, or another doubt; inactive = no such curve, though single readings can be large; an effect the other way counts as inactive or inconclusive.

How the values were obtained:
[1] = molecular target: Lysosomal acid glucosylceramidase (Homo sapiens) (UniProt P04062); experiment: Glucocerebrosidase-p2 (AID 348; in the data active = potency below about 10 µM; note: potency is the fitted concentration of half-maximal effect); conditions: purified GBA, blue fluorogenic substrate, 40 min
Lysosomal acid glucosylceramidase (Homo sapiens), sequence (P04062 whole entry, looked up): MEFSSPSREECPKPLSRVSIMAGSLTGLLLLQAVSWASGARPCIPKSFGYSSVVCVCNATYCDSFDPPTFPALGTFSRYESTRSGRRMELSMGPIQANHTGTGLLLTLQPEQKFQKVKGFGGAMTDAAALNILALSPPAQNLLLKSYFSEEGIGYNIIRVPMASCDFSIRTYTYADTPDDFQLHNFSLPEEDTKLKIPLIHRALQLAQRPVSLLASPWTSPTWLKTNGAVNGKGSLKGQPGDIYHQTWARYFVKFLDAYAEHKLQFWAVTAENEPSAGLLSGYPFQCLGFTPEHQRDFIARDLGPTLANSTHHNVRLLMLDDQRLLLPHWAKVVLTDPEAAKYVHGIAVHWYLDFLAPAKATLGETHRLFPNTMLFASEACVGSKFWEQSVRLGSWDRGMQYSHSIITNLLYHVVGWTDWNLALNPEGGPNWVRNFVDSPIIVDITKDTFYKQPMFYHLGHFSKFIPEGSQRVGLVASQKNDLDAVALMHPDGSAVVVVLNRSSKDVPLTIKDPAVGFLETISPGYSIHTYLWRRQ
How it was run: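 Compounds titrated from 0.6 nM upwards against 0.2 nM enzyme in pH 5.9 citric acid/KH2PO4, taurocholate, tween-20; blue fluorogenic substrate 80 uM, 40 min room temperature, stopped and read Ex 365/Em 440 for AC50.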

[2] = AP1 Signaling Pathway (AID 357; active = well fitted curve in either direction with a large enough effect, not every such curve was filed as active;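 note: ME-180 reporter cells stimulated with EGF at its EC50 level; % is set by controls: 0 for no effect and ±100 for the full control effect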); conditions: ME-180 AP-1-bla reporter, EGF-induced, beta-lactamase ratio, 5 h; at 7.69 µM (top of the series) unless noted
How it was run: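 Read-out was the 460nm/530nm emission ratio (excitation 405nm) after CCF4 loading for 2.5 hours at room temperature. Cells carried an AP-1-driven beta-lactamase reporter, were stimulated with EC50 EGF plus compound for 5 hours, and AC50 values came from titrations.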

[3] = molecular target: Cytochrome P450 1A2 (Homo sapiens) (UniProt P05177); experiment: p450-cyp1a2 (AID 410; calls by dose curve; note: potency is the fitted concentration of half-maximal effect); conditions: recombinant CYP1A2, luciferin-ME demethylation, luminescence; series mostly up to 57 µM
Cytochrome P450 1A2 (Homo sapiens), sequence (P05177 whole entry, looked up): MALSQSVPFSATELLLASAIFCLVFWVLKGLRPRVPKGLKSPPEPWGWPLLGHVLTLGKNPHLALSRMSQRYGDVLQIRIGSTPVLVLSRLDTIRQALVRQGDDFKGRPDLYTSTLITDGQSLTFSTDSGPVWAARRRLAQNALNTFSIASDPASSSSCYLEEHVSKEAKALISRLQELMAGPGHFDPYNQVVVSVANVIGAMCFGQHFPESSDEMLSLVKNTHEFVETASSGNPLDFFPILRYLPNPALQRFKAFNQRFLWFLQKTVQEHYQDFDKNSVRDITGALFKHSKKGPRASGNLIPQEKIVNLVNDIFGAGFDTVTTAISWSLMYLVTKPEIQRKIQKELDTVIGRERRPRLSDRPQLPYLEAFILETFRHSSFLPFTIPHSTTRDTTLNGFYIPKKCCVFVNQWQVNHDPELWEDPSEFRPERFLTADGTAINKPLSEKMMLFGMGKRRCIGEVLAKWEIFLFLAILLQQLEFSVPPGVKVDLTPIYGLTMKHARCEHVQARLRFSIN
How it was run: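 Luminescent readout of luciferin formed from Luciferin-ME by human CYP1A2; data normalized against complete inhibition by 57 uM furafylline. Enzyme 20nM, substrate 100uM at Km, 100mM KPO4 buffer, 60 min reaction at room temperature.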

[4] = NFAT Signaling Pathway (AID 444; active = well fitted curve in either direction with a large enough effect, not every such curve was filed as active;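 note: carbachol stimulus at about its EC50 of 1 µM final; % is set by controls: 0 for no effect and ±100 for the full control effect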); conditions: Jurkat NFAT-bla M1, carbachol, beta-lactamase ratio, 5 h; at 7.69 µM (top of the series) unless noted
How it was run: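 Jurkat cells carrying an NFAT-driven β-lactamase reporter and co-transfected muscarinic M1 receptor were treated with compound plus carbachol (1 uM final, an EC50 level) for 5 h at 37 °C. CCF4 loading followed for 1 h at RT; 460/530 nm ratio gave %activity.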

[5] = molecular target: Glucocorticoid receptor (Homo sapiens) (UniProt P04150); experiment: GR-GFP Redistribution (AID 450;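 active = compounds whose dose series gives a full or clear partial fitted curve of increased nuclear translocation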; note: potency is the fitted concentration of half-maximal effect); conditions: U2OS GR-GFP nuclear translocation, laser cytometry, 2 h
Glucocorticoid receptor (Homo sapiens), sequence (P04150 whole entry, looked up, the tested form may be a part): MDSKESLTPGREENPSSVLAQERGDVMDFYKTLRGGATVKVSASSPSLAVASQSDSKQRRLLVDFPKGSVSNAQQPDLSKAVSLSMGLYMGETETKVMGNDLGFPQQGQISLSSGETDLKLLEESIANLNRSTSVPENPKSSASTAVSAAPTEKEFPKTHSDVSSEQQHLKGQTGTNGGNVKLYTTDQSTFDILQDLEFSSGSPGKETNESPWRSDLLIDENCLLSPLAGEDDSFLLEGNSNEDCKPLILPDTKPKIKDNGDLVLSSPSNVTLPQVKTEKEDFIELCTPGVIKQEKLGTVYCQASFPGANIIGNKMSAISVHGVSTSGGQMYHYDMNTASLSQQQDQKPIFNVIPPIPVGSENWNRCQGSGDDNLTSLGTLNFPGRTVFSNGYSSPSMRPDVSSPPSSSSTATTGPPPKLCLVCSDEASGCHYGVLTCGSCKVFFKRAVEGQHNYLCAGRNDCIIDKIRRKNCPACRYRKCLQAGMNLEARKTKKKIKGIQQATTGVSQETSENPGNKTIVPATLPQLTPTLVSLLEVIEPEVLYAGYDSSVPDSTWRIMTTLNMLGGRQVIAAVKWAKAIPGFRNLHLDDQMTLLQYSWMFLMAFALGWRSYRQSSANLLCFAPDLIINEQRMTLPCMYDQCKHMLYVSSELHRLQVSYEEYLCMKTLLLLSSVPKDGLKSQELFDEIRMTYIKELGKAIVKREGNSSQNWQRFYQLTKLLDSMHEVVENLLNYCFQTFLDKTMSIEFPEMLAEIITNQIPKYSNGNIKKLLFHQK

[6] = molecular target: Glucocorticoid receptor (Homo sapiens) (UniProt P04150); experiment: GR-EFC Redistribution (AID 451; calls by dose curve; note: potency is the fitted concentration of half-maximal effect); conditions: CHO-K1 GR-EFC translocation, beta-gal luminescence, 2 h
How it was run: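 CHO-K1 cells stably expressing nuclear-localized β-gal enzyme acceptor and GR fused C-terminally to the enzyme donor fragment; ligand-driven nuclear translocation restores β-gal by complementation. Compounds titrated up to 46 uM final, 2 h at 37 °C; luminescence read.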

[7] = molecular target: Mitogen-activated protein kinase 10 (Mus musculus) (UniProt Q61831); experiment: JNK3 AlphaScreen Assay (AID 530; active = well fitted curve in either direction with a large enough effect, not every such curve was filed as active;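 note: kinase came from lysate of stimulated human HepG2 cells; signal reports phosphorylation of biotinylated GST-cJun 1-79 at Ser73 with 10 µM ATP; % is set by controls: 0 for no effect and ±100 for the full control effect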); conditions: JNK3 lysate, c-Jun phosphorylation; series mostly up to 57.1 µM
How it was run: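 Inhibitors reduce antibody binding to phosphorylated biotin-cJun, lowering AlphaScreen luminescence. Lysates from HepG2 cells pre-activated by IL-1beta plus TNF-alpha supplied JNK3; compounds were titrated.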

[8] = molecular target: 3',5'-cyclic-AMP phosphodiesterase 4B (Homo sapiens) (UniProt Q07343); experiment: qHTS Assay for Inhibitors of PDE-IV (AID 607; active = well fitted activation curve with a large enough effect in the main read-out, with a control signal flat, not every such curve was filed as active; note: % of control where 0% means no effect); conditions: HEK293 ACTOne CNG channel cells, membrane potential fluorescence; series mostly up to 22.9 µM
3',5'-cyclic-AMP phosphodiesterase 4B (Homo sapiens), sequence (Q07343 whole entry, looked up): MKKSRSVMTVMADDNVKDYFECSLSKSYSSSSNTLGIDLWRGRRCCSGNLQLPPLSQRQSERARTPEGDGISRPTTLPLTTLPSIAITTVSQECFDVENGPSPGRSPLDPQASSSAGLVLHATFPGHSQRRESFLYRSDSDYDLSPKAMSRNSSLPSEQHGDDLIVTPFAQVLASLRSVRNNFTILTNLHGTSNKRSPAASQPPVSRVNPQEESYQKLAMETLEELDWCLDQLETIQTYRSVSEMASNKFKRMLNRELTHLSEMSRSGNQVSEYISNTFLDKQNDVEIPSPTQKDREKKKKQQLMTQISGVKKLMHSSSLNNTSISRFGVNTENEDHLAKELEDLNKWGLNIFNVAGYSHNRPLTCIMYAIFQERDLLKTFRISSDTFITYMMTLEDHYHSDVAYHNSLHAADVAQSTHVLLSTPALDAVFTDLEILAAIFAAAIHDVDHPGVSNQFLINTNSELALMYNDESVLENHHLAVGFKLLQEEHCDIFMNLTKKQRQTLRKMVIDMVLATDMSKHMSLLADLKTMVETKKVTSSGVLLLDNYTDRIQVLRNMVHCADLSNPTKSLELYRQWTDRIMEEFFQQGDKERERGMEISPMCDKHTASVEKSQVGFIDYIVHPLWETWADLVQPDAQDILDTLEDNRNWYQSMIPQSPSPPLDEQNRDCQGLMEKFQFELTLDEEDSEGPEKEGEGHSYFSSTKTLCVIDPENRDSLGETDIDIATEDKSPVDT
How it was run: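 HEK293 ACTOne cells with CNG channel (1000/well), endogenous PDE4; membrane potential dye, compounds up to 22.9 uM final. Fluorescence Ex 535/Em 590; RO 20-1724 (100 uM final) as reference.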

[9] = molecular target: Cytochrome P450 3A4 (Homo sapiens) (UniProt P08684); experiment: qHTS Assay for Activators of Cytochrome P450 3A4 (AID 885); conditions: recombinant CYP3A4, Luciferin-PPXE luminescence, 60 min; series mostly up to 57.1 µM; note: nearly all actives have a fitted effect of over 65% in size
Cytochrome P450 3A4 (Homo sapiens), sequence (P08684 whole entry, looked up): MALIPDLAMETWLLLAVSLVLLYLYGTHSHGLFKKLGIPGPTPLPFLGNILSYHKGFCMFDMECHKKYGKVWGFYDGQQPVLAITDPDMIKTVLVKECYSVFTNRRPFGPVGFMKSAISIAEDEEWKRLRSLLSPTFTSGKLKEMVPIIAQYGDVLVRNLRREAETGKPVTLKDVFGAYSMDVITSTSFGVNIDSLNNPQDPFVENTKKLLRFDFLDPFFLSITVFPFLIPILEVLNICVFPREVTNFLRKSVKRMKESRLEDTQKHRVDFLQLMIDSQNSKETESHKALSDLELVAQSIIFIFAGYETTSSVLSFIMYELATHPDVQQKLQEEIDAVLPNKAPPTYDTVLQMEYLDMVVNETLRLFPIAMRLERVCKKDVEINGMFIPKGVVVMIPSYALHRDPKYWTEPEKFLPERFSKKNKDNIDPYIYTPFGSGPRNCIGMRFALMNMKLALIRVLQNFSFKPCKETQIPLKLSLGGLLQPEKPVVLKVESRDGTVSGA
How it was run: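 Human CYP3A4 (20 nM) with Luciferin-PPXE at 25 uM (its KM) in 200 mM KPO4; 10 min compound preincubation, then NADPH regeneration and 60 min reaction at RT. Luciferin read by luminescence; normalized to 57 uM ketoconazole full inhibition.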

[10] = qHTS Assay for Identification of Small Molecule Agonists for Hypoxia Response Element Signaling Pathway (AID 914; active = well fitted activation curve with a large enough effect in the signal ratio, with a control signal flat, not every such curve was filed as active; the % refers to the signal ratio; note: potency is the fitted concentration of half-maximal effect); conditions: ME-180 HRE-bla reporter, beta-lactamase ratio, CoCl2, 17 h; activation: stronger effect = higher value
How it was run: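 HRE-bla ME-180 assay for agonist-like enhancement of an EC50 CoCl2 stimulus: 17 h at 37 degrees Celsius, CCF4 for 2.5 h, ratiometric 460/530 nm signal converted to %Activity and fitted to AC50.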

[11] = molecular target: Dual specificity protein kinase CLK4 (Homo sapiens) (UniProt Q9HAZ1); experiment: qHTS Assay for Inhibitors of CDC-like Kinase 4 (Kinase-Glo Assay) (AID 1770); conditions: recombinant Clk4, Kinase-Glo ATP depletion luminescence; series mostly up to 66.7 µM; note: % is set by controls: 0 for no effect and ±100 for the full control effect; nearly all actives have a fitted effect of over 65% in size
Dual specificity protein kinase CLK4 (Homo sapiens), sequence (Q9HAZ1 whole entry, looked up): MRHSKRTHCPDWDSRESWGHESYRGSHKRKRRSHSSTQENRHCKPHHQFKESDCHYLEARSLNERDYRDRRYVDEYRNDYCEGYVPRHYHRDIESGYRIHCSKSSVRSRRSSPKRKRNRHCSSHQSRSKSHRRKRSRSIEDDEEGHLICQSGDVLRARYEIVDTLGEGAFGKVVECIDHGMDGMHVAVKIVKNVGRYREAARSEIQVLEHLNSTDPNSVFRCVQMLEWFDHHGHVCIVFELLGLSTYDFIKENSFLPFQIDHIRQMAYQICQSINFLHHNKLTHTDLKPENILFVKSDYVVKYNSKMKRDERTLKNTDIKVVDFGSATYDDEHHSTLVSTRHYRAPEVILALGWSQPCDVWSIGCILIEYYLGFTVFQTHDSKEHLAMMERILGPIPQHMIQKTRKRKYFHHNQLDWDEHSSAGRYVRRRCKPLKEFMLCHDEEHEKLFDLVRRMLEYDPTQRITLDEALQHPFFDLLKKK
How it was run: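 Recombinant human Clk4 (25 nM) phosphorylated RS repeat peptide (100 uM) with 1 uM ATP in Tris pH 7.5/MgCl2/EGTA/DTT/Triton buffer for 4.5 h at room temperature. Residual ATP was quantified by Kinase-Glo luciferase luminescence.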

[12] = molecular target: Dual specificity protein kinase CLK4 (Homo sapiens) (UniProt Q9HAZ1); experiment: qHTS Assay for Inhibitors of CDC-like Kinase 4 (ADP-Glo Assay) (AID 1771); conditions: recombinant CLK4, ADP-Glo luminescence; series mostly up to 80 µM; note: % is set by controls: 0 for no effect and ±100 for the full control effect; nearly all actives have a fitted effect of over 70% in size
How it was run: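 Luminescence from ADP-Glo reports ADP produced by 25 nM Clk4 acting on 100 uM RS repeat peptide with 1 uM ATP over 1 hr at room temperature; residual ATP is depleted before ADP is converted to ATP for detection.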

[13] = molecular target: Dual specificity protein kinase CLK4 (Homo sapiens) (UniProt Q9HAZ1); experiment: qHTS Assay for Inhibitors of CDC-like Kinase 4 (ADP-FP Assay) (AID 1795); conditions: Transcreener ADP fluorescence polarization; series mostly up to 50 µM; note: % is set by controls: 0 for no effect and ±100 for the full control effect; nearly all actives have a fitted effect of over 60% in size
How it was run: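 Recombinant human Clk4 (6.25 nM) phosphorylated RS repeat peptide (100 uM) with 1 uM ATP in Tris pH 7.5/MgCl2/EGTA/DTT/Triton buffer for one hour. ADP was quantified by Transcreener competitive fluorescence polarization against an ADP calibration curve.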

[14] = molecular target: Ubiquitin carboxyl-terminal hydrolase 1 (Homo sapiens) (UniProt O94782); experiment: Inhibitors of USP1/UAF1: Pilot qHTS (AID 504865); conditions: purified USP1/UAF1, Ub-rhodamine cleavage fluorescence; series mostly up to 54.9 µM;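 note: rhodamine fluorescence freed from ubiquitin-rhodamine substrate followed over time; top concentration of the series differs between compounds; % is set by controls: 0 for no effect and ±100 for the full control effect; nearly all actives have a fitted effect of over 35% in size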
Ubiquitin carboxyl-terminal hydrolase 1 (Homo sapiens), sequence (O94782 whole entry, looked up): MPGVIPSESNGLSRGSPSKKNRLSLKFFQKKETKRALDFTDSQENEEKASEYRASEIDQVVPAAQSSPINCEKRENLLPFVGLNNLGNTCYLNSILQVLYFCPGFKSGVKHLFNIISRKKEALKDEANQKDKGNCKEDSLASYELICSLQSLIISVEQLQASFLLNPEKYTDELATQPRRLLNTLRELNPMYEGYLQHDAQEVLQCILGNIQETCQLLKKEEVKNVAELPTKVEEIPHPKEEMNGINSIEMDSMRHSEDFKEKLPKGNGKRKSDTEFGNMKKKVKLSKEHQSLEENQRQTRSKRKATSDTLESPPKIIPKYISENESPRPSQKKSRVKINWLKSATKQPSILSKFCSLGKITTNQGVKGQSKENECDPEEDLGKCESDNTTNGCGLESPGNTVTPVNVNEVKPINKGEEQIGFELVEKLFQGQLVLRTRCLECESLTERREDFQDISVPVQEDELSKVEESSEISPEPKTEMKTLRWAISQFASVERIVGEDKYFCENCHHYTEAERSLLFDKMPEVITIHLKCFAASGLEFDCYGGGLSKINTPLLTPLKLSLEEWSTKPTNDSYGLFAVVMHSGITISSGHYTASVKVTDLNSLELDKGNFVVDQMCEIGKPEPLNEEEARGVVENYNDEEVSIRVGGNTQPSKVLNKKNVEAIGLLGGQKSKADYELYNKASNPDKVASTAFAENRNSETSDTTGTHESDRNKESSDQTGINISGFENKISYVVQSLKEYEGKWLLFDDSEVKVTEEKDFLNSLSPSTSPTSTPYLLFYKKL
How it was run: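 USP1/UAF1 complex (1nM) preincubated with compound 15 min at room temperature, then Ub-Rho substrate (150nM final) added. Fluorescence read kinetically at 480/540 nm, 6 reads every 60 seconds. Buffer: 50mM HEPES pH 7.8, 0.5mM EDTA, 0.1 mg/ml BSA, 1mM TCEP, 0.01% Tween-20.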

[15] = Counterscreen qHTS for small molecule stabilizers of the endoplasmic reticulum resident proteome: GLuc-NoTag assay (AID 1508627); conditions: Gaussia luciferase NoTag secretion counterscreen, luminescence, thapsigargin 100 nM for final 4 h; series mostly up to 76.4 µM;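 note: SH-SY5Y cells given compound then 100 nM thapsigargin to empty ER calcium; 0% = thapsigargin alone and -100% = DMSO vehicle control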
How it was run: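 SH-SY5Y cells stably expressing constitutively secreted GLuc (no SERCaMP tag) were pre-incubated 5 h, treated with compound for 19 h, then 100 nM thapsigargin for 4 h at 37C; medium GLuc read by coelenterazine luminescence.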

[16] = Cell Viability qHTS for small molecule stabilizers of the endoplasmic reticulum resident proteome (AID 1508629); conditions: cell viability counter-screen, 100 nM thapsigargin for final 4 h;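 note: human SH-SY5Y neuroblastoma cells carrying the GLuc-SERCaMP reporter; compound exposure about 46 h in total before the viability read; % is set by controls: 0 for no effect and ±100 for the full control effect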
[17] = Stat Signaling Pathway (AID 446; active = well fitted curve in either direction with a large enough effect, not every such curve was filed as active); conditions: ME-180 SIE beta-lactamase reporter, IL-6 stimulated, 5 h; at 7.69 µM (top of the series) unless noted
How it was run: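 ME-180 cells carrying a SIE-driven beta-lactamase reporter are stimulated with 40 pM IL-6 for 5 h at 37C in the presence of compound. The 460/530 nm FRET substrate ratio is read after 2.5 h at RT. Data are normalised to 300 pM IL-6 and to 125 nM JAK inhibitor controls.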

[18] = molecular target: Cytochrome P450 3A4 (Homo sapiens) (UniProt P08684); experiment: qHTS Assay for Inhibitors and Substrates of Cytochrome P450 3A4 (AID 884); conditions: recombinant CYP3A4, Luciferin-PPXE luminescence; series mostly up to 57.1 µM; note: potency is the fitted concentration of half-maximal effect; nearly all actives have a fitted effect of over 50% in size
How it was run: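 20 nM human CYP3A4 with 25 uM Luciferin-PPXE (at KM) in 200 mM KPO4, preincubated 10 min with compound; NADPH regeneration started a 60 min RT reaction. Luciferin detected by luminescence, normalized to 57 uM ketoconazole as full inhibition.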

[19] = Confirmatory qHTS for small molecule stabilizers of the endoplasmic reticulum resident proteome: Secreted ER Calcium Modulated Protein (SERCaMP) assay (AID 1508628); conditions: SERCaMP secreted luciferase ER calcium/proteostasis reporter; series mostly up to 76.3 µM; note: nearly all actives have a fitted effect of over 40% in size; note: potency is the fitted concentration of half-maximal effect
How it was run: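 SH-SY5Y cells stably expressing GLuc-SERCaMP, treated 16 h with compound (primary 1.53, 7.67, 38.3 uM; confirmation 11 concentrations, up to 76.6 uM), then 100 nM thapsigargin for 4 h. Secreted Gaussia luciferase in medium read by coelenterazine luminescence.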

[20] = Confirmation and Secondary Assay for Modulators of Hemoglobin Beta Chain Splicing at IVS2 654 locus (AID 910); conditions: HeLa EGFP-654 splicing reporter, GFP fluorescence, 48 h; series mostly up to 38.3 µM;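 note: per-well total GFP intensity by laser scanning cytometry after 2-day treatment; % of control where 0% means no effect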
How it was run: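 HeLa cells stably carrying EGFP interrupted by mutant beta-globin IVS2-654 intron (CMV-driven) were treated with compound for 2 days at 37C; corrected splicing was scored as total peak GFP intensity per well (488 nm excitation, 500-520 nm emission).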

[21] = Confirmation and Secondary Assay for Modulators of Hemoglobin Beta Chain Splicing at IVS2 705 locus (AID 930); conditions: HeLa EGFP-705 splicing reporter, GFP fluorescence, 48 h; series mostly up to 38.3 µM;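 note: HeLa cells stably expressing the EGFP-705 splicing reporter; GFP fluorescence per well restored by corrected splicing of the IVS2-705 intron in EGFP; % of control where 0% means no effect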
How it was run: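 HeLa IVS2-705 EGFP reporter cells, 500/well, compound 2 d at 37C; correct splicing yields fluorescent EGFP. Control: 500 nM antisense PNA. Read-out: total peak GFP intensity.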

[22] = qHTS Assay for Lipid Storage Modulators (AID 1519; calls by dose curve); conditions: Drosophila S3 cells, BODIPY lipid droplet/cell ratio, laser cytometry, cells loaded with oleic acid; for activity change, negative = inhibition: at 57.5 µM (top of the series)
How it was run: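 Cells seeded at 5,000 per well were treated with compounds over a concentration series and loaded with oleic acid (400 uM, as added). Lipid droplet fluorescence (488 nm excitation, 500-530 nm channel) was read by laser-scanning cytometry and normalized to 20 uM Triacsin C.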

[23] = molecular target: Cytochrome P450 2D6 (Homo sapiens) (UniProt P10635); experiment: qHTS Assay for Inhibitors and Substrates of Cytochrome P450 2D6 (AID 891); conditions: recombinant CYP2D6, luciferin-ME EGE luminescence; series mostly up to 57.1 µM; note: potency is the fitted concentration of half-maximal effect; nearly all actives have a fitted effect of over 60% in size
Cytochrome P450 2D6 (Homo sapiens), sequence (P10635 whole entry, looked up): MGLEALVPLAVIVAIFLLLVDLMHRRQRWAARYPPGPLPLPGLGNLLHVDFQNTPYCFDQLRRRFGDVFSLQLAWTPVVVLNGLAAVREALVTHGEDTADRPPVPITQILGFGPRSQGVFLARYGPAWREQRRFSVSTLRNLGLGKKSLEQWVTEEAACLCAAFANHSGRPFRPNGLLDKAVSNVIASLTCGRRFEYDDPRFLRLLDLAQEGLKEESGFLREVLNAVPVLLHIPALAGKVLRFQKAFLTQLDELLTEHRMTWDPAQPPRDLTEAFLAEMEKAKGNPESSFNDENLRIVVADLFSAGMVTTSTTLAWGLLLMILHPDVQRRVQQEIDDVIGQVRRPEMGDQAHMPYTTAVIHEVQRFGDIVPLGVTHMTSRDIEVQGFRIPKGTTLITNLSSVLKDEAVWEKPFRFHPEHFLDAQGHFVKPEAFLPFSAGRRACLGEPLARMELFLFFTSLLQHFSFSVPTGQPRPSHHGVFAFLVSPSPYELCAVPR
How it was run: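 Human CYP2D6 (5 nM) with 30 uM Luciferin-ME EGE (at Km) in 100 mM KPO4, compound preincubated 10 min, then NADPH regeneration system for 60 min at room temperature. Luciferin read by luminescence; normalized to 1.43 uM quinidine.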

[24] = measured here: cell count channel max response
[25] = measured here: lipid channel max response

COCCn1c(=O)c(-c2cn(C)c3ccccc23)nc2cnc(N3CCNCC3)nc21
active: Potency [3] 12.6 µM | Potency [10] 3.16 µM
inactive: Potency [1] > 11.4 µM | activity change, negative = inhibition [2] 16% | activity change, negative = inhibition [4] 18.5% | Potency [5] > 9.22 µM | Potency [6] > 46 µM | outcome [7] | Potency [8] | Potency [9] | Potency [11] | Potency [12] | Potency [13] | Potency [14] | Potency [15] | max response [16] -7.1%

CN(C)c1nccc(N(Cc2ccccc2)Cc2ccccc2)c1C#N
inactive: Potency [15] | max response [16] -2.77%

O=C(c1ccco1)N1CCC[C@@]2(CCN(c3ccncc3)C2)C1
inactive: Potency [1] > 11.4 µM | activity change, negative = inhibition [2] 0.424% | activity, negative = inhibition [17] 1.83% | Potency [6] > 46 µM | outcome [7] | Potency [8] | Potency [9] | Potency [15]
active: Potency [3] 12.6 µM | Potency [18] 1.26 µM | Potency [19] 28.2 µM

CN1CCN(c2ncnc3ccc(-c4ccccc4C#N)cc23)CC1
inactive: Potency [1] > 11.4 µM | activity change, negative = inhibition [2] 15.1% | activity change, negative = inhibition [4] -9.23% | activity, negative = inhibition [17] 19.8% | Potency [5] > 46 µM | Potency [6] > 46 µM | outcome [7] | Potency [9] | outcome [20] | outcome [21] | activity change, negative = inhibition [22] 3.92% | Potency [15] | Potency [19]
-16%: max response [22, 25]
-20.1%: max response [22, 24]
active: Potency [3] 3.16 µM

O=c1c(-c2ccccc2)nc2cnc(N3CCNCC3)nc2n1-c1ccccc1
active: Potency [3] 7.94 µM | Potency [10] 3.16 µM
inactive: Potency [1] > 11.4 µM | Potency [5] > 9.22 µM | Potency [6] > 46 µM | outcome [7] | Potency [8] | Potency [9] | Potency [11] | Potency [12] | Potency [14] | Potency [15] | Potency [19]

COc1ccccc1CNc1ncnc2ccc(-c3ccccc3CN(C)C)cc12
3.46%: max response [22, 25]
active: Potency [3] 15.8 µM | Potency [23] 2.51 µM | Potency [19] 10 µM
-1.21%: max response [22, 24]
inactive: Potency [1] > 11.4 µM | activity change, negative = inhibition [2] -6.09% | activity, negative = inhibition [17] -9.28% | Potency [5] > 46 µM | Potency [6] > 46 µM | outcome [7] | Potency [9] | outcome [20] | outcome [21] | activity change, negative = inhibition [22] 5.99% | Potency [14] | Potency [15]

Cc1nc2cnc(N3CCNCC3)nc2n(CCc2ccccc2)c1=O
inactive: Potency [1] > 11.4 µM | activity change, negative = inhibition [2] -1.97% | activity change, negative = inhibition [4] -13.2% | activity, negative = inhibition [17] -13.8% | Potency [6] > 46 µM | outcome [7] | Potency [8] | Potency [11] | Potency [13] | Potency [14] | Potency [15]
active: Potency [19] 31.6 µM
